Records with an inconclusive call do not appear. A call without a number means that no potency is given here. Calls of active or inactive are those of the source. Calls follow the shape of the dose curve; as a rule, active = well fitted inhibition curve with a large enough effect; inconclusive = small, poorly fitted or top-dose-only effect; inactive = no such curve, though single readings can be large or run the other way. Peptide text beside a SMILES is read from it. * marks the point of attachment. Hexanoyl = CCCCCC(=O)*
Potency is read from the fitted curve at half-maximal effect.

A short description of the test: qHTS for Hypoxia signaling pathway (HIF-1) antagonists against the NCATS CANVASS Library (AID 1347374). Also: nearly all actives have a fitted effect of over 60% in size. The settings on record: HRE-bla ME-180 cells, HIF-1 beta-lactamase reporter, CoCl2; series mostly up to 38.3 µM. From the text: Natural products and their derivatives continue to be wellsprings of nascent therapeutic potential. However, many laboratories have limited resources for biological evaluation, leaving their previously isolated or synthesized compounds largely or completely untested. To address this issue, the Canvass library of natural products was assembled (https://tripod.nih.gov/canvass), in collaboration with academic and industry researchers, for quantitative high-throughput screening (qHTS) across a diverse set of cell-based and biochemical assays. […] We collected pure natural products to circumvent deconvolution and structure elucidation due to time and resource limitations. The library was formatted into 1536-well plates and evaluated in 50 qHTS (in an 11-pnt concentration series) bioassays with broad scope of disease-relevant mechanisms. The resulting data set from 50 different assays was then systematically analyzed to identify overall trends and specific natural products with interesting biological activities. Reported herein are the results of each individual qHTS and their corresponding assay protocol. During hypoxic conditions, the cellular responses are regulated in large part through the activation of the heterodimeric transcription factor called hypoxia-inducible factor-1 (HIF-1). The assay used is a beta-lactamase reporter gene under control of the hypoxia responsive element (HRE) that has been stably integrated into ME-180 cells. This assay identifies inducers of the HIF-1-signaling pathway. The cytotoxicity of the compound library against HRE-bla ME-180 cell line was tested in parallel by measuring cell viability using CellTiter-Glo assay (Promega, Madison, WI) in the same assay wells. The compounds were also tested for auto fluorescence that may interfere with the biological target readout resulting in potential false positives and/or negatives. National Center for Advancing Translational Sciences (NCATS), Rockville, MD National Institute of Health (NIH), Bethesda, Maryland
HIF-1 antagonist assay protocol: 1. HRE-bla ME-180 cells were dispensed at 2,000 cells per well in 5 uL of assay medium containing 0.5% dialyzed FBS into black wall/clear-bottom 1536-well plates using a Multidrop Combi (Thermo Scientific, Waltham, MA) dispenser. 2. After the assay plates were incubated at 37C and 5% CO2 for 5 hrs, 23 nL of compounds dissolved in DMSO, positive controls or DMSO only was transferred to each well of the assay plate using a Pintool station (Kalypsys, San Diego, CA). 3. One microliter of 60 uM CoCl2 (which enhance the stability of HIF-1alpha) or 1 uL of assay medium was added to the wells using BioRAPTR dispenser. 4. The assay plates were then incubated at 37C and 5% CO2 for 17 hrs. 5. One microliter of CCF4 dye was added the assay plate and incubated at room temperature for 2 hours. 6. The fluorescence intensity was obtained using the EnVision (PerkinElmer, Shelton, CT) plate reader using a 405 nm excitation, and 460 and 530 nm emission filters. 7. To assess cell viability (and for data normalization), 4uL of CellTiter-Glo (Promega) was added to the assay plate using the BioRAPTR dispenser and incubated at room temperature for 30 min. 8. Luminescence signal was obtained using the ViewLux microplate reader (PerkinElmer) using a clear emission mirror, and a 15 sec exposure time, 1x binning settings.
Consider `COc1ccc([C@@H]2c3cc4c(cc3C(=O)[C@H](C)C2C)OCO4)cc1OC` (stereo not given in full), for which the Potency result was “inactive”.
As for `O=C1CC(c2ccc(O)cc2)Oc2cc(O)ccc21` (stereo not given), the Potency result was “inactive”.
On to `Cc1cc(O)cc2c1C(=O)c1c(O)cc(O)cc1C2=O`, for which the Potency result was “inactive”.
Regarding `C/C=C1/CN2C3CC1C1C=CC(=O)N4c5ccccc5[C@@]3(C[C@@H]2C2=C[C@H]3C5CC6N(CC[C@@]67c6ccccc6N(C2=O)[C@@H]37)C/C5=C/C)[C@H]14` (stereo not given in full), the Potency is 9.41 µM (active).
Regarding `C/C(=C\[C@H](C)C(=O)C[C@H](O)CC1CC(=O)NC(=O)C1)[C@@H]1OC(=O)CCCC/C=C/C[C@@H](O)[C@@H]1C`, the Potency was 4.72 µM (active).
As for `CO/C=C/C(=O)c1cc2cnc3c(N)cc(=NC(=O)C(C)C)c([nH]1)c23`, the Potency was 0.0334 µM (active).
Then `COc1cc2c(c(O)c1O)C(=O)c1c(coc1C)C2=O`, with 5.29 µM (active); and `COC1C(C)OC(OCC23C[C@@H]4[C@H](C)CC[C@H]4C4(C=O)CC2C=C(C(C)C)C34C(=O)O)[C@@H](O)[C@H]1O` (stereo not given in full), with “inactive”.
On to `C=C1CC[C@@H](O[C@H]2C[C@@](O)([C@H](C)NC(=O)c3[nH]c(C)c(Cl)c3Cl)[C@H](O)[C@@H](C)O2)[C@@H]2C=C[C@H](C)C(/C(O)=C3/C(=O)[C@H](C(C)C)N([C@@H]4O[C@H](C)[C@H](OC(N)=O)[C@H](OC(C)=O)[C@@H]4OC)C3=O)[C@@H]12` (stereo not given in full), for which the Potency is 16.7 µM (active).
On to `C/C=C(/C)c1c(Cl)c(O)c(C)c2c1Oc1c(Cl)c(O)c(Cl)c(C)c1C(=O)O2`, for which the Potency is 10.6 µM (active).
For `COc1ccc2[nH]c3c(c2c1)CCN1C[C@H]2C[C@@H](OC(=O)c4cc(OC)c(OC)c(OC)c4)[C@H](OC)[C@@H](OC)[C@H]2C[C@H]31`, the Potency entry was “inactive”.
For `O=c1cc(-c2ccc(O)c(O)c2)oc2cc(O[C@@H]3O[C@H](CO)[C@@H](O)[C@H](O)[C@H]3O)cc(O)c12`, the Potency entry is “inactive”.
Take `CC1=C(C)C(=O)OC(C(C)C2(O)CCC3C4C5OC5C5(O)CC=CC(=O)C5(C)C4CCC32C)C1` (stereo not given): the Potency result is “inactive”.
On to `C[C@@]12CCC[C@@](C)(C(=O)O)[C@H]1C[C@@H](O)[C@@]13C[C@@H](CC[C@@H]21)[C@](C)(O)C3`, for which the Potency result is “inactive”.
In the case of `CC(=O)c1c(C)cc2c(c1O)C(=O)c1c(O)cc(O)cc1C2=O` it was “inactive”; in that of `CCCCCC(=O)N[C@@H](CC(C)C)C(=O)N[C@H](C=O)CCC(=O)O` (Hexanoyl-Leu-Glu-aldehyde), “inactive”; in that of `COc1cc(C2C3=C(Cc4cc5c(cc42)OCO5)C(=O)OC3)cc(OC)c1OC` (stereo not given), “inactive”.
As for `C/C=C(/CO)C(=O)O[C@@H]1[C@H](O)[C@@H](C(=O)OC)O[C@@H]2C[C@H]3OC(n4cnc5c(N)ncnc54)[C@H](OC)[C@H]3O[C@@]12O` (stereo not given in full), the Potency entry was “inactive”.
Consider `CO[C@H]1/C=C/CCCCC(=O)O[C@@H](/C(C)=C/[C@H](C)C(=O)C[C@H](O)CC2CC(=O)NC(=O)C2)[C@@H](C)C1`, for which the Potency was 7.47 µM (active).
In the case of `C[C@@]1(CCC(=O)Nc2c(O)ccc(C(=O)O)c2O)C(=O)C=C[C@]23C[C@H]4C[C@H](O[C@@]4(C)C2)C31` (stereo not given in full) it was “inactive”.
Turning to `C=C[C@]1(C)CC[C@@H]([C@H](C)C(=O)CC=C(C)C)O1`, the Potency result is “inactive”.
On to `COc1cc2ccc(=O)oc2c(O)c1O[C@@H]1O[C@H](CO)[C@@H](O)[C@H](O)[C@H]1O`, for which the Potency entry is “inactive”.
For the compound `COC(=O)[C@]1([C@H]2CCC(=O)O2)CC(=O)c2c(O)cc(C)cc2O1`, the Potency entry is “inactive”.
Take `C/C=C/[C@H]1[C@H]2C(=O)c3c(O)c(C)c(O)c(C)c3[C@]1(C(=O)O)C(=O)C=C2C`: the Potency result was “inactive”.
For the compound `O=c1cc(-c2ccc(O)cc2)oc2cc(O)c([C@@H]3OC(CO)[C@H](O)[C@@H](O)[C@H]3O)c(O)c12` (stereo not given in full), the Potency result was “inactive”.
For the compound `[C-]#[N+][C@@]12C(=O)[C@@H]3[C@@H](O[C@@]4(C(=O)N(C)c5cccc1c54)C3(C)C)C(=O)[C@@]2(C)C=C`, the Potency is 2.98 µM (active).
On to `CC(C)=CCC[C@]1(C)[C@H]2CC(=O)[C@@]3(CO3)[C@@H]1C2`, for which the Potency result is “inactive”.
As for `C/C(=C\[C@H](C)C(=O)CCCC1CC(=O)NC(=O)C1)[C@@H]1OC(=O)/C=C/CC/C=C/[C@H](O)[C@@H](O)[C@@H]1C`, the Potency is 0.374 µM (active).
In the case of `Oc1ccc(C2Oc3cc(O)c4c(c3[C@@H]2c2cc(O)cc(O)c2)[C@H]2C(c3ccc(O)cc3)c3c(O)cc5c(c3[C@H]2C4c2ccc(O)cc2)[C@H](c2cc(O)cc(O)c2)C(c2ccc(O)cc2)O5)cc1` (stereo not given in full) it was “inactive”; in that of `CO[C@H]1[C@@H](OC(=O)/C(C)=C\[C@@H]2O[C@@H]2[C@H]2O[C@H]2C)[C@H](O)[C@H](OCC23C[C@@H]4[C@H](C)CC[C@H]4C4(C=O)CC2C=C(C(C)C)C34C(=O)O)O[C@@H]1C` (stereo not given in full), “inactive”.
`C/C(=C\[C@@H](C)CC/C=C/CC/C=C/C(=O)O)[C@H](O)[C@H](C)C(=O)CCCC1CC(=O)NC(=O)C1`: the Potency result is “inactive”.
Turning to `COC(=O)c1cccc2oc(-c3cccc4oc(-c5c(C)cccc5O)nc34)nc12`, the Potency is 0.941 µM (active).
Take `CC(CCC[C@]1(C)C(=O)C=C[C@@]23C[C@]4(C)O[C@@H](C[C@@H]4[C@H]2O)C31)C(=O)O` (stereo not given in full): the Potency entry was “inactive”.
Then `CC(=O)O[C@H]1c2ccccc2-c2c3c(cc4c2[C@@H]1N(C(C)=O)CC4)OCO3`, with “inactive”; and `C=C1[C@@]2(C)CC3C4(C)CCC(O)C(C)(C)C4CCC3(C)[C@]1(C(=O)OC)C(=O)C(C)(O)C2=O` (stereo not given in full), with “inactive”.
In the case of `CC[C@H](O)CCCCC[C@@H]1NC(=O)[C@H]2CCCCN2C(=O)[C@H]([C@H](C)CC)NC(=O)[C@H](Cc2cn(OC)c3ccccc23)NC1=O` it was “inactive”; in that of `C/C(=C\[C@@H](C)CC/C=C/CC/C=C/C(=O)O)[C@@H](O)[C@H](C)C(=O)CCCC1CC(=O)NC(=O)C1`, “inactive”; in that of `C[C@@]12C[C@@H](C[C@@H]3C(=O)O[C@@H](c4ccoc4)[C@H](OC(=O)c4ccccc4)[C@@H]31)OC2=O`, “inactive”.
Consider `CN1CCc2cc3c(c4c2C1(C)C(=O)c1cc(O)ccc1-4)OCO3` (stereo not given), for which the Potency is 13.3 µM (active).
Then `CCCc1c2c([nH]c(=O)c1C)C(=O)c1[nH]c(=O)c(C)c(CCC)c1C2=O`, with 9.41 µM (active).

The values above are taken from PubChem BioAssay (NCATS).
